Assay results as given in the supplement of paper PMC13380429.

System: Vero E6 infected with SARS-CoV-2
Test: inhibition of SARS-CoV-2 cytopathic effect; higher = more antiviral protection, active = above 15
Settings: 48 h

Measured: inhibition of SARS-CoV-2 cytopathic effect

CS(=O)(=O)c1ccc(-c2cnc(N)c(C(=O)Nc3ccccc3)n2)cc1
inactive: 1 nM 1.3% | 8.33 nM -2.14% | 100 nM 1.58% | 833.33 nM 0.67% | 10000 nM 2.65%

C#Cc1cccc2c1c(C(=O)c1ccc(Cn3c(C)nc4cnccc43)c(F)c1)cn2C(=O)N(C)C
inactive: 1 nM -0.44% | 8.33 nM -1.26% | 100 nM 0.63% | 833.33 nM -0.09% | 10000 nM -1.98%

Cc1c(C(=O)NCCCO)cnn1-c1nc(-c2cccc(C(F)(F)F)c2)cs1
inactive: 1 nM 2.55% | 8.33 nM 3.83% | 100 nM 3.4% | 833.33 nM 5.36% | 10000 nM -0.86%

CCCCCN(CCCOC)C(=O)[C@@H](CCC(=O)O)NC(=O)c1ccc(Cl)c(Cl)c1 [dexloxiglumide]
inactive: 1 nM -5.32% | 8.33 nM -1.73% | 100 nM 2.58% | 833.33 nM -1.51% | 10000 nM 2.38%

CCCN1CCO[C@@H]2c3cc(O)ccc3OC[C@H]21
inactive: 1 nM -1.91% | 8.33 nM -3.42% | 100 nM 2.39% | 833.33 nM -0.35% | 10000 nM -2.98%

COc1cccc(OC)c1OCCNC[C@H]1COc2ccccc2O1
inactive: 1 nM -0.3% | 8.33 nM 0.6% | 100 nM 0.45% | 833.33 nM 0% | 10000 nM 0.85%

Clc1cccc(C(c2ccc3[nH]cnc3c2)n2ccnc2)c1 (stereo not given) [liarozole]
inactive: 1 nM 0.27% | 8.33 nM 3.78% | 100 nM 1.18% | 833.33 nM 1.7% | 10000 nM 1.64%

O=C1CCCCCCCCCCCCCCO1 [oxacyclohexadecan-2-one]
inactive: 1 nM -0.21% | 8.33 nM 0.27% | 100 nM 0.06% | 833.33 nM 1.81% | 10000 nM -1.21%

CC[C@H](C)[C@H](N)C1=N[C@H](C(=O)N[C@@H](CC(C)C)C(=O)N[C@H](CCC(=O)O)C(=O)N[C@H](C(=O)N[C@H]2CCCCNC(=O)[C@H](CC(N)=O)NC(=O)[C@@H](CC(=O)O)NC(=O)[C@H](Cc3cnc[nH]3)NC(=O)[C@@H](Cc3ccccc3)NC(=O)[C@H]([C@@H](C)CC)NC(=O)[C@@H](CCCN)NC2=O)[C@@H](C)CC)CS1 [bacitracin]
inactive: 1 nM -0.71% | 8.33 nM 2.89% | 100 nM -2.3% | 833.33 nM -1.54% | 10000 nM -0.85%

CC(C)NCCN(C(C)C)S(=O)(=O)c1ccc(Cl)cc1Cl
inactive: 1 nM 1.45% | 8.33 nM -1.25% | 100 nM 0.74% | 833.33 nM -2.09% | 10000 nM -5.49%

Cc1onc(O)c1C[C@@H](N)C(=O)O (racemic)
inactive: 1 nM 0.825% | 8.33 nM 1.39% | 100 nM 2.15% | 833.33 nM 2.51% | 10000 nM 1.4%

NS(=O)(=O)c1ccc(NC(=O)Nc2ccc(F)cc2)cc1
inactive: 1 nM 1% | 8.33 nM -1.24% | 100 nM 0.78% | 833.33 nM -1.65% | 10000 nM -0.78%

O=C(NOCC(O)CO)c1cc(Br)c(F)c(F)c1Nc1ccc(I)cc1F (stereo not given)
inactive: 1 nM -0.27% | 8.33 nM -0.08% | 100 nM -8.55% | 833.33 nM -10% | 10000 nM -12.5%

N[C@@H](CCNCc1ccc(Cl)cc1)C(=O)N1CCCCC1
inactive: 1 nM 0.82% | 8.33 nM -0.55% | 100 nM -2.08% | 833.33 nM -1.49% | 10000 nM -1.28%

CS(=O)(=O)c1ccc(-c2cc(Br)sc2-c2ccc(F)cc2)cc1
inactive: 1 nM 3.29% | 8.33 nM -0.45% | 100 nM -5.25% | 833.33 nM -3.46% | 10000 nM -5.5%

c1ccc(-c2n[nH]c3c2oc2ccccc23)cc1
inactive: 1 nM -0.45% | 8.33 nM -5.74% | 100 nM 1% | 833.33 nM 2.4% | 10000 nM -0.82%

C=CCc1ccc(O)c(-c2ccc(O)c(CC=C)c2)c1 [honokiol]
inactive: 1 nM 0.73% | 8.33 nM -0.89% | 100 nM -1.94% | 833.33 nM -0.06% | 10000 nM -0.26%

C[C@]12CCC(=O)C=C1C=C[C@@H]1[C@@H]2CC[C@@]2(C)[C@H]1CC[C@@]21CCC(=O)O1 [canrenone]
inactive: 1 nM -1.44% | 8.33 nM -1.41% | 100 nM -2.85% | 833.33 nM -2.53% | 10000 nM 6.34%
